Assay results reported in PubChem BioAssay AID1851 (National Center for Advancing Translational Sciences (NCATS), 2009).
Values joined by “and” are separate entries in the source; they are usually repeats but may differ in a detail not shown here. Identical values can stand only once. Out of some 16,000 compounds screened, about 5,700 (36%) were called active. Inconclusive results (about 24%) are left out. The call rests on the fitted dose curve; in most records, active means well fitted curve in the direction sought with a large enough effect; inconclusive means small, poorly fitted or top-dose-only effect, or effect the other way; inactive means no such curve, though single readings can be large or run the other way. This is one part of the list.

target: Cytochrome P450 1A2 (Homo sapiens) (UniProt P05177); test: Cytochrome panel assay with activity outcomes; conditions: recombinant CYP, pro-luciferin dealkylation, luminescence, p450-cyp1a2; series mostly up to 57.1 µM; activity, negative = inhibition: at the top concentration
Sequence (P05177 whole entry, looked up): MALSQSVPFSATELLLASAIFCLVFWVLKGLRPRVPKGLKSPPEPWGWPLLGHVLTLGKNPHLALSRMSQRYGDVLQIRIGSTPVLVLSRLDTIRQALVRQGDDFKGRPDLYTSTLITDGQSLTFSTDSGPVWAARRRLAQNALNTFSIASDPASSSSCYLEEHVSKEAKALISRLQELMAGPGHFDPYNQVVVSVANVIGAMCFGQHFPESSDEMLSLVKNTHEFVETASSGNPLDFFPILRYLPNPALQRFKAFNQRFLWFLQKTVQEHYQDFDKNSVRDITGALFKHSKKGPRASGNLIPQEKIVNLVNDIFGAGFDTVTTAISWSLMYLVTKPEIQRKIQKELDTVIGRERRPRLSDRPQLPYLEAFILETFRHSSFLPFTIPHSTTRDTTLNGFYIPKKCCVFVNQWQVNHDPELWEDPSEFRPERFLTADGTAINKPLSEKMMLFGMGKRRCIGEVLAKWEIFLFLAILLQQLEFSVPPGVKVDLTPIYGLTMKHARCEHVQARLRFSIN
On the % scale 0 is the no-effect control and ±100 the full control effect.

activity, negative = inhibition, inactive:
Cc1ccc(S(=O)(=O)CC(O)CN2CCCC2=O)cc1 (stereo unspecified) -1.65%
CC(=O)OC[C@@H]1O[C@H](C/C=N\OCC[C@H]2C=C[C@H](OC(C)=O)[C@@H](COC(C)=O)O2)C=C[C@@H]1OC(C)=O -12.9% [at 11.4 µM]
CN(CC(=O)O)CC(=O)O -5.93% [at 2.29 µM]
O=C(O)c1ccc(C(=O)Nc2cccc3ccccc23)c(C(=O)O)c1 -6.15% [at 2.29 µM]
CS(=O)(=O)N1CCC2(CCN(C(c3ccccc3)c3ccccc3)CC2)CC1 7.27%
COc1cccc([C@H]2Oc3ccc(OC)cc3/C(=N\OC[C@@H](O)[C@@H]3O[C@@H]4OC(C)(C)O[C@@H]4[C@H]3O)[C@@H]2O)c1 -8.99% [at 11.4 µM]
CC(C)NC(=O)N1CC[C@@]2(CCCN(S(C)(=O)=O)C2)C1 -17.1%
CN(C)CCN1C(=O)C(O)=C(C(=O)c2cc3ccccc3o2)C1c1cccc(Br)c1 (stereo unspecified) -14.6%
CS(=O)(=O)N1CCC2(CC1)CN(C(=O)Nc1ccccc1)C2 -2.21%
CC(C)(C)NC[C@H](O)COc1cccc2c1CCC(=O)N2 -7.62% [at 25.6 µM]
CO[C@H]1COC(=O)CCC[C@@H](C)[C@H](OC)COC(=O)[C@H]2CCCN2C(=O)C/C=C\[C@@H]1C -4.29% [at 11.4 µM]
COc1ccc(CC(=O)NC(=S)Nc2ccc(S(=O)(=O)NC(C)(C)C)cc2)cc1 -21.8%
Cc1ccc(NC(=O)C2C3CCCC2C3c2ccccc2)cc1C (stereo unspecified) -18.6%
CCC(=O)NC(=S)Nc1ccc(S(=O)(=O)NC(C)=O)cc1 23.7%
Cc1cccc(N2CCN(c3ccc(NC(=O)/C=C(/C(=O)O)c4ccccc4)cc3)CC2)c1 -8.21%
C[C@H]1/C=C\CC(=O)OC[C@H](C)C(=O)N2CCC[C@@H]2C(=O)OC1 7.07% [at 11.4 µM]
Cc1ccc(S(=O)(=O)NCC(=O)N(CC(=O)NCc2ccco2)Cc2cccs2)cc1 -6.41%
CCOC(=O)N1CCN(C(=O)CNS(=O)(=O)c2cccs2)CC1 -12.2%
CCc1nnc(NC(=O)CCC(=O)N2CCN(c3ccccn3)CC2)s1 4.36%
Cc1cc2c(nc1C)CCCCN2C[C@H](C)O/N=C\[C@@H](C)[C@H](OCc1ccccc1)C(C)C -17.4% [at 11.4 µM]
CN1CCN(CCCN)CC1 -19.9% [at 11.4 µM]
CC(CC(=O)O)CC(=O)Nc1ccc(S(N)(=O)=O)cc1 (stereo unspecified) -2.49%
CCC1=C(C)CN(C(=O)NCCc2ccc(S(=O)(=O)NC(=O)NC3CCC(C)CC3)cc2)C1=O (stereo unspecified) -7.51% [at 25.6 µM]
CC(C)=CCC/C(C)=C/CO/N=C1/C[C@@H](O)[C@@H](O)[C@@H]2[C@@H]3C(=O)N(C[C@@H]4CCCO4)C(=O)[C@H]3CC[C@H]12 -0.0642% [at 11.4 µM]
C[C@@H]1O[C@H](O[C@@H]2[C@H](C)O[C@H](O[C@@H]3[C@H](C)O[C@H](O[C@H]4CC[C@]5(C)[C@@H](CC[C@@H]6[C@H]5C[C@@H](O)[C@]5(C)[C@@H](C7=CC(=O)OC7)CC[C@]65O)C4)C[C@@H]3O)C[C@@H]2O)C[C@H](O)[C@@H]1O 2.93% [at 25.6 µM]
O=S(=O)(c1ccccc1)c1cnn2c(C(F)(F)F)cc(-c3ccccc3)nc12 -26.3%
COc1cc2c3cc1Oc1c(OC)c(OC)cc4c1[C@@H](Cc1ccc(O)c(c1)Oc1ccc(cc1)C[C@@H]3N(C)CC2)CN(C)C4 -11.1% [at 11.4 µM]
COc1ccc(Sc2ccc(NC(=O)c3ccccc3Cl)cc2C#N)cc1 -14.9%
CCC(C)[C@H](NC(=O)NC1CCN(Cc2ccccc2)CC1)C(=O)OC (stereo partly specified) -12.2%
CCN1CCC[C@H]1CNC(=O)c1cc(S(N)(=O)=O)ccc1OC -10.5% [at 25.6 µM]
CC(=O)N(CC(O)CN(C(C)=O)c1c(I)c(C(=O)NC[C@@H](O)CO)c(I)c(C(=O)NC[C@@H](O)CO)c1I)c1c(I)c(C(=O)NC[C@@H](O)CO)c(I)c(C(=O)NC[C@@H](O)CO)c1I -6.09% [at 25.6 µM]
Cc1cc(C)c(-c2cc([C@H](C)O/N=C\[C@@H](C)[C@H](OCc3ccccc3)C(C)C)on2)c(C)c1 5.92% [at 11.4 µM]
Cc1cc(C)c(O)c(Cc2cccc(Cc3cc(C)cc(C)c3O)c2O)c1 -14.7% [at 2.29 µM]
O=C(NCc1cn(-c2ccccc2)nc1-c1ccccc1)c1cc([N+](=O)[O-])cc([N+](=O)[O-])c1 -14.5%
COc1ccc(C(=O)N2CCC3(CCCN(C)C3)CC2)cc1 1.94%
COc1ccc(NC(=O)N2CCCC3(CCN(C(=O)c4ccc(OC)cc4)CC3)C2)cc1 -5.61%
CC(C)COCC1CC2(CC(C)(c3csc(N)n3)OC2=O)C(=O)O1 (stereo unspecified) -11.1%
COCCNC(=O)c1ccc2c(c1)nc(C)n2-c1cc(OC)c(OC)c(OC)c1 5.4%
CN(CCOc1ccc(C[C@H](Nc2ccccc2C(=O)c2ccccc2)C(=O)O)cc1)c1ccccn1 -13.8%
C[N+](C)(C)CCN(Cc1ccc(Cl)cc1)c1ccccn1 0.544%
O=C(c1ccc2c(=O)n(CC3CCCO3)c(=S)[nH]c2c1)N1CCN(c2ccccc2)CC1 (stereo unspecified) -28.2%
O=C(CCn1c(=S)[nH]c2ccccc2c1=O)NCCCN1CCOCC1 -19.2%
O=C(c1cnccn1)N1CCC2(CC1)CCN(c1ncccn1)CC2 7.52%
COC(=O)c1ccc(Oc2coc3cc(OCc4cnn(-c5ccccc5)c4)ccc3c2=O)cc1 -17.9%
Cc1cccc(C)c1NC(=O)Nc1ccc(S(N)(=O)=O)cc1 -10.8% [at 2.29 µM]
CO[C@@H]1COC(=O)C/C=C\[C@H](C)[C@H](OC)COC(=O)[C@H]2CCCN2C(=O)C/C=C\[C@H]1C 1.02% [at 11.4 µM]
CC(C)C(NS(=O)(=O)c1cccs1)C(=O)NCCN1CCN(c2ccccc2)CC1 (stereo unspecified) -16.6%
COc1cccc(OC)c1OCCCN1CCOCC1 -21.7%
O=C(Nc1cccc(F)c1)N1CCCC2(CCNCC2)C1 -9.33%
CCOC(=O)N1CCC(NS(=O)(=O)c2ccc3c(c2)C(C)(C)C(=O)N3C)CC1 14%

AC50, active:
CC(C)CN1CC[C@@]2(CCCN(S(=O)(=O)c3ccccc3)C2)C1 25.1 µM
O=[N+]([O-])c1cc(Cl)cc2c1nc(NCCO)c1ccccc12 0.02 µM
O=C(NCCCN1CCOCC1)c1cc(C(=O)C2CC2)c[nH]1 17.8 µM
COc1ccc(-c2nc3ccccc3c(=O)n2N)cc1 25.1 µM
COc1ccc(-n2nnnc2SCC(=O)Nc2ccccc2)cc1 6.31 µM
Cc1ccccc1-c1nc(N(C)Cc2ccco2)c2ccccc2n1 1.58 µM
O=C1CC(c2ccc3c(c2)OCO3)CN1 (stereo unspecified) 12.6 µM
COc1ccc2[nH]cc(CCNc3ncncc3-c3ccccc3OC)c2c1 2.51 µM
C=C(C)C1Cc2nc(N)nc(C)c2C1 (stereo unspecified) 3.16 µM
O=c1cc(N2CCOCC2)oc2c(-c3ccccc3)cccc12 1.58 µM and 200 nM
COc1ncc2nc(CCc3ccccc3)c(=O)n(C)c2n1 5.01 µM
Clc1ccc(-c2csc(N3CCC(c4ccccc4)C3)n2)cc1 (stereo unspecified) 3.55 µM
CS(=O)c1ccc(-c2nc(-c3ccc(F)cc3)c(-c3ccncc3)[nH]2)cc1 (stereo unspecified) 0.631 µM
CC(C)(Oc1ccc(Cl)cc1)C(=O)Nc1cccnc1 2 µM
Cc1nc2cnc(N3CCNCC3)nc2n(Cc2cccs2)c1=O 0.631 µM
O=c1cnc2cnc(Oc3cccc(Cl)c3)nc2n1Cc1ccc(F)cc1 15.8 µM
CCCn1nc2cc(C(=O)NCc3ccc(C)cc3)ccc2c1OC 14.1 µM
O=C(Cn1cnc([N+](=O)[O-])n1)N/N=C/c1ccccc1O 4.47 µM
COc1ccccc1NC(=O)c1nn(-c2cccc(C(F)(F)F)c2)ccc1=O 5.01 µM
c1ccc(CSc2nnc([C@@H]3CCCN3)o2)cc1 25.1 µM
COc1ccccc1CNc1cc(-c2cccnc2)ncn1 1 µM
COc1ccc(/C=N/NC(=O)CCCOc2ccc(Cl)cc2Cl)cc1[N+](=O)[O-] 1.26 µM
O=C(CSc1nc2ccccc2c(=O)n1NC(=O)Cc1ccccc1)NCc1ccccc1Cl 15.8 µM
N#Cc1ccccc1-c1ccc2ncnc(NC3CC3)c2c1 0.1 µM
COC(=O)N[C@H](c1ccccc1)[C@@]1(C)C[C@@H]1[C@@H](C)C(=O)Nc1ccc2ccccc2c1 12.6 µM
O=c1c(-c2cccs2)nc2cnc(Oc3cccc(Cl)c3)nc2n1C[C@H]1CCCO1 3.16 µM
O=C(c1ccco1)N1CCC[C@@]2(CCN(c3ccncc3)C2)C1 12.6 µM
COc1cc(OC)cc(C(=O)NC(=S)NCCc2ccccc2)c1 1.26 µM
COc1ccc2[nH]cc(CCNc3ncnc4ccc(-c5ccc6c(c5)OCO6)cc34)c2c1 0.631 µM
N#Cc1ccc(Oc2nc(C(N)=O)cc(-c3ccccc3)n2)cc1 2 µM
CCOC(=O)c1cc2c(=O)n3ccccc3nc2n(CCOC)c1=NC(=O)C(C)(C)C 3.16 µM
CN1CCN(c2ccnc(-c3cccc(NS(C)(=O)=O)c3)n2)CC1 12.6 µM
O=c1c2ccccc2nc2n1CCc1c-2[nH]c2ccccc12 0.316 µM
Cc1cc(NC(=O)C2CCCCC2)nc2c1c(=O)oc1ccccc12 3.16 µM
Cc1cccc(NC(=O)c2ccc([N+](=O)[O-])o2)n1 5.01 µM
CCCn1cnc2c1c(=O)n(CCCCC(C)=O)c(=O)n2C 12.6 µM
COc1ccc(-c2nc3cnc(N(C)C)nc3n(C[C@H]3CCCO3)c2=O)cc1 3.16 µM
CCOC(=O)c1c(CC(C)C)csc1NC=O 0.224 µM
COc1ccc(C(=O)/C=C2/c3ccccc3CC(C)(C)N2C)cc1 15.8 µM

AC50, inactive:
CCCCCCCCCCCCCCCC(=O)NC(C)C
CCC1CC2CC(NC(C)=O)C1C2 (stereo unspecified)
